In PubChem BioAssay (Tox21):
Inconclusive results are not listed. Activity calls are given as the source filed them. Calls come from the whole dose curve.

Legend:
[1] = biological target: Acetylcholinesterase (Homo sapiens) (UniProt P22303); experiment: Acetylcholinesterase (AChE) small molecule antagonists: colormetric cell-based qHTS assay (AID 1347395); note: nearly all actives have a fitted effect of over 30% in size
Method in brief: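 SH-SY5Y cells attached overnight, exposed to compound 30 min at 37 C, then given DTNB/acetylthiocholine; after 90 min at 37 C, colorimetric thiocholine read gives cellular AChE activity.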

[2] = biological target: Acetylcholinesterase (Homo sapiens) (UniProt P22303); experiment: Acetylcholinesterase (AChE) small molecule antagonists: enzyme-based qHTS assay (AID 1347397); conditions: Potency: AChE enzyme activity inhibition; outcome: AChE enzyme activity inhibition; note: nearly all actives have a fitted effect of over 55% in size
Method in brief: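 Absorbance-based detection of thiocholine with DTNB served as the read-out. Recombinant human AChE was exposed to compound for 30 min at RT before a 10 min RT incubation with acetylthiocholine.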

[3] = biological target: Acetylcholinesterase (Homo sapiens) (UniProt P22303); experiment: Acetylcholinesterase (AChE) small molecule antagonists: fluorescence cell-based qHTS assay (AID 1347398); conditions: Potency: AChE activity; outcome: AChE activity; note: nearly all actives have a fitted effect of over 50% in size
Method in brief: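 Fluorimetric cell-based assay: intact SH-SY5Y cells, 30 min compound preincubation at 37 C, acetylthiocholine substrate with thiol probe Thiolite Green, 40 min RT development, fluorescence 490/520 nm.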

[4] = biological target: Acetylcholinesterase (Homo sapiens) (UniProt P22303); experiment: Acetylcholinesterase (AChE) small molecule antagonists: enzyme-based qHTS assay with human liver microsomes (AID 1347399); conditions: Potency: qHTS inhibition; outcome: qHTS inhibition; note: nearly all actives have a fitted effect of over 60% in size
Method in brief: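 Recombinant human AChE (50 mU/mL in the enzyme mix) and human liver microsomes (0.25 mg/mL final) were preincubated with compound and NADPH (0.25 mg/mL final) for 30 min at 37 C. Acetylthiocholine/DTNB was then added; thiocholine was read colorimetrically after 10 min at room temperature.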
% is set by controls: 0 for no effect and ±100 for the full control effect.

Chain of Acetylcholinesterase (Homo sapiens) (P22303 whole entry, looked up): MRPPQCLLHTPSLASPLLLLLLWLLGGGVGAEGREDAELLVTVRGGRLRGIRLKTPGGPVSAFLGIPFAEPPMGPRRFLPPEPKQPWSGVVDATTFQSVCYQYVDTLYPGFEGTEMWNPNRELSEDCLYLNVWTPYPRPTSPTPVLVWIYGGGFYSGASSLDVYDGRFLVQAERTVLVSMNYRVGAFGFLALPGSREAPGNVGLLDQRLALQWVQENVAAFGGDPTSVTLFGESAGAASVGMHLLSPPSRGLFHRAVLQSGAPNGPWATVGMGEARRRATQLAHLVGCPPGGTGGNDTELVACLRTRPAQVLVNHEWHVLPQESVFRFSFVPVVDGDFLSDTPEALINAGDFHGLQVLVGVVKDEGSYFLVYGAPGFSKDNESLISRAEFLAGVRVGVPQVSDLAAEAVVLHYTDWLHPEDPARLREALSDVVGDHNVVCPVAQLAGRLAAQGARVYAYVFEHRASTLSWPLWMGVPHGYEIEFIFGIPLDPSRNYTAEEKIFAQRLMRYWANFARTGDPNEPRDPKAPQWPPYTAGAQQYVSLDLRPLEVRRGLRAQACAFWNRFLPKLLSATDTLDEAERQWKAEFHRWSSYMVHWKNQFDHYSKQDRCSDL

Clc1cccc(Cl)n1
inactive: Potency [1] | Potency [2] | Potency [3] | Potency [4]

CC(=O)OC/C=C(C)/C=C/C=C(C)/C=C/C1=C(C)CCCC1(C)C
inactive: Potency [1] | Potency [2] | Potency [3] | Potency [4]

C=CC(=O)OCCOC1C2CCC1C1CC=CC12 (stereo not given)
inactive: activity, negative = inhibition [1] 0.351% [at 23.6 µM] | activity change, negative = inhibition [2] 0.411% [at 23.6 µM] | activity change, negative = inhibition [3] -2.44% [at 23.8 µM] | activity change, negative = inhibition [4] 0.164% [at 23.6 µM]

Cc1c(F)c(N2CCNC(C)C2)cc2c1c(=O)c(C(=O)O)cn2C1CC1 (stereo not given)
inactive: Potency [1] | Potency [2] | Potency [3] | Potency [4]

CCCCNC(=S)NCCCC
inactive: Potency [1] | Potency [2] | Potency [3] | Potency [4]

Nc1ncnc2c1ncn2[C@@H]1O[C@H](COP(=O)(O)O)[C@@H](O)[C@H]1O
inactive: Potency [1] | Potency [2] | Potency [3] | Potency [4]

CCCCC1CCC(O)CC1 (stereo not given)
inactive: Potency [1] | Potency [2] | Potency [3] | Potency [4]

O=[N+]([O-])c1ccc(CO)cc1
inactive: Potency [1] | Potency [2] | Potency [3] | Potency [4]

Nc1nc(Cl)cc(Cl)n1
inactive: Potency [1] | Potency [2] | Potency [3] | Potency [4]

CC(=O)OCCOC(C)=O
inactive: Potency [1] | Potency [2] | Potency [3] | Potency [4]

NC[C@H](O)c1ccc(O)c(O)c1
inactive: Potency [1] | Potency [2] | Potency [3] | Potency [4]

Clc1ccccc1C(c1ccccc1)(c1ccccc1)n1ccnc1
inactive: Potency [1] | Potency [2] | Potency [3] | Potency [4]

COc1ccc(/C=N/NC(=O)c2ccncc2)cc1OC
inactive: Potency [1] | Potency [2] | Potency [3] | Potency [4]

N=c1ccn2c(n1)O[C@H]1[C@H](O)[C@@H](CO)O[C@H]12
inactive: Potency [1] | Potency [2] | Potency [3] | Potency [4]

CCN[C@H]1C[C@H](C)S(=O)(=O)c2sc(S(N)(=O)=O)cc21
inactive: Potency [1] | Potency [2] | Potency [3] | Potency [4]

CCOC(=O)c1cccc(N)c1
inactive: outcome [1] | outcome [2] | outcome [3] | outcome [4]

C1CCCNCC1
inactive: Potency [1] | Potency [2] | Potency [3] | Potency [4]

CC(C)Nc1ccccc1
inactive: Potency [1] | Potency [2] | Potency [3] | Potency [4]

O=c1[nH]c2ccccc2n1CCCN1CCN(C(c2ccccc2)c2ccccc2)CC1
inactive: Potency [1] | Potency [2] | Potency [3] | Potency [4]

CC1=NC(C)OC1C (stereo not given)
inactive: Potency [1] | Potency [2] | Potency [3] | Potency [4]

CCN1C=CN(C)C1C (stereo not given)
inactive: Potency [1] | Potency [2] | Potency [3] | Potency [4]

CC(C)(C)CC(C)(C)c1ccc(O)c(-n2nc3ccccc3n2)c1
inactive: Potency [1] | Potency [2] | Potency [3] | Potency [4]

CCCCCC(N)=O
inactive: Potency [1] | Potency [2] | Potency [3] | Potency [4]

CCCCOC(=O)CCC(C)=O
inactive: Potency [1] | Potency [2] | Potency [3] | Potency [4]

COC(=O)c1ccc(C(=O)OC)cc1
inactive: Potency [1] | Potency [2] | Potency [3] | Potency [4]

CN(C)c1ccc(/C=C/c2ccc([N+](=O)[O-])cc2)cc1
inactive: activity, negative = inhibition [1] 3.64% [at 10.5 µM] | activity change, negative = inhibition [2] 1.35% [at 10.5 µM] | activity change, negative = inhibition [3] 4.62% [at 10.5 µM] | activity change, negative = inhibition [4] 1.54% [at 10.5 µM]

CC(C)[C@H]1CC[C@@H](C)CC1=O
inactive: Potency [1] | Potency [2] | Potency [3] | Potency [4]

CC(O)C#CC(C)O (stereo not given)
inactive: Potency [1] | Potency [2] | Potency [3] | Potency [4]

CCCCCCCC(=O)Oc1c(Br)cc(C#N)cc1Br
inactive: Potency [1] | Potency [2] | Potency [3] | Potency [4]

O[Si](c1ccccc1)(c1ccccc1)c1ccccc1
inactive: Potency [1] | Potency [2] | Potency [3] | Potency [4]

C=CCOc1cc(Cl)ccc1C(=O)NCCN(CC)CC
inactive: Potency [1] | Potency [2] | Potency [3] | Potency [4]

CCCCCCCC/C=C\CCCCCCCC(=O)OC
inactive: Potency [1] | Potency [2] | Potency [3] | Potency [4]

O=P(c1ccccc1)(c1ccccc1)c1ccccc1
inactive: Potency [1] | Potency [2] | Potency [3] | Potency [4]

Oc1ccc2c(c1)-c1ccccc1C2
inactive: Potency [1] | Potency [2] | Potency [3] | Potency [4]

CNCC[C@@H](Oc1ccccc1C)c1ccccc1
inactive: Potency [1] | Potency [2] | Potency [3] | Potency [4]

O=C(O)C[C@H](NC(=O)OCc1ccccc1)C(=O)O
inactive: Potency [1] | Potency [2] | Potency [3] | Potency [4]

CC(=O)c1ccccc1O
inactive: Potency [1] | Potency [2] | Potency [3] | Potency [4]

CCc1ccc2c(c1)C(=O)c1ccccc1C2=O
inactive: Potency [1] | Potency [2] | Potency [3] | Potency [4]

CC1CCC(C(C)(C)S)C(=O)C1 (stereo not given)
inactive: Potency [1] | Potency [2] | Potency [3] | Potency [4]

CC1(C)C(=O)N(Cl)C(=O)N1Br
inactive: Potency [1] | Potency [2] | Potency [3] | Potency [4]

CC(C)CCCCCCc1ccc(O)cc1
inactive: Potency [1] | Potency [2] | Potency [3] | Potency [4]

CCS(=O)(=O)CCn1c([N+](=O)[O-])cnc1C
inactive: Potency [1] | Potency [2] | Potency [3] | Potency [4]

CCCCCC(=O)O
inactive: Potency [1] | Potency [2] | Potency [3] | Potency [4]

CNCCCCOc1ccccc1Cc1ccccc1
inactive: Potency [1] | Potency [2] | Potency [3] | Potency [4]

CC(C[N+](C)(C)C)OC(N)=O (stereo not given)
inactive: Potency [1] | Potency [2] | Potency [3] | Potency [4]

CCCCCc1cccc(=O)o1
inactive: Potency [1] | Potency [2] | Potency [3] | Potency [4]

CC(C)(Oc1ccc(Cl)cc1)C(=O)OCCCOC(=O)C(C)(C)Oc1ccc(Cl)cc1
inactive: Potency [1] | Potency [2] | Potency [3] | Potency [4]

CN(C)c1cc(NC(=O)CNC(C)(C)C)c(O)c2c1C[C@H]1C[C@H]3[C@H](N(C)C)C(=O)C(C(N)=O)=C(O)[C@@]3(O)C(=O)C1=C2O
inactive: Potency [1] | Potency [2] | Potency [3] | Potency [4]

COc1ccc(OC)c(NC(=O)CC(C)=O)c1
inactive: Potency [1] | Potency [2] | Potency [3] | Potency [4]

CC1CCCCC1
inactive: Potency [1] | Potency [2] | Potency [3] | Potency [4]

C=CCOC(=O)/C=C\C(=O)OCC=C
inactive: Potency [1] | Potency [2] | Potency [3] | Potency [4]

O=C=NCC1CCCC(CN=C=O)C1 (stereo not given)
inactive: Potency [1] | Potency [2] | Potency [3] | Potency [4]

CCCN(CCC)S(=O)(=O)c1ccc(C(=O)O)cc1
inactive: Potency [1] | Potency [2] | Potency [3] | Potency [4]

CC(=O)N(CC(O)CO)c1c(I)c(C(=O)NCCO)c(I)c(C(=O)NCC(O)CO)c1I (stereo not given)
inactive: Potency [1] | Potency [2] | Potency [3] | Potency [4]

CC(C=O)Cc1ccc(C(C)(C)C)cc1 (stereo not given)
inactive: Potency [1] | Potency [2] | Potency [3] | Potency [4]

Cc1ccc(C)c(O)c1
inactive: Potency [1] | Potency [2] | Potency [3] | Potency [4]

COc1ccc2c(c1)c(CC(=O)OC/C=C(\C)CC/C=C(\C)CCC=C(C)C)c(C)n2C(=O)c1ccc(Cl)cc1
inactive: Potency [1] | Potency [2] | Potency [3] | Potency [4]

CO[Si](CCCOCC1CO1)(OC)OC (stereo not given)
inactive: Potency [1] | Potency [2] | Potency [3] | Potency [4]

C=CCOCC(O)CCl (stereo not given)
inactive: Potency [1] | Potency [2] | Potency [3] | Potency [4]

O=[N+]([O-])c1ccccc1CCO
inactive: Potency [1] | Potency [2] | Potency [3] | Potency [4]
